Experimental data as given in PubChem BioAssay (EPA / NIEHS).
Values joined by “and” are separate entries in the source; they are usually repeats but may differ in a detail not shown here. Identical values can stand only once. Active and inactive are the calls of the source. The calls were made as follows: active = hit-call score of the fitted dose curve at least 0.9, where 1 is the maximum; inactive = score below 0.9.

Tests used:
[1] = read-out: Tissue plasminogen activator (tPA), PLAT (gene 5327); test: BSK_BE3C_tPA: BioMAP Diversity Plus: BE3C Assay for Tissue plasminogen activator (tPA) Biomarker Activity (AID 2283041); conditions: primary human bronchial epithelial cells; actives raise or lower the signal
Procedure, shortened: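 Human primary bronchial epithelial cells were dosed with chemical and tPA biomarker levels measured by ELISA 24 hours later. Activity was fitted bidirectionally against DMSO as negative control and baseline.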

[2] = read-out: Interleukin-8 (IL8), CXCL8 (gene 3576); test: BSK_CASM3C_IL8: BioMAP Diversity Plus: CASM3C Assay for Interleukin-8 (IL8) Biomarker Activity (AID 2283042); conditions: primary human coronary artery smooth muscle cells; actives raise or lower the signal;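 also: IL-8 protein level quantified by ELISA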
[3] = read-out: Human Leukocyte Antigen - DR isotype (HLADR), HLA-DRA (gene 3122); test: BSK_CASM3C_HLADR: BioMAP Diversity Plus: CASM3C Assay for Human Leukocyte Antigen - DR isotype (HLADR) Biomarker Activity (AID 2283043); conditions: primary human coronary artery smooth muscle cells; actives raise or lower the signal;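 also: cell-surface HLA-DR protein level quantified by ELISA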
[4] = read-out: Macrophage colony-stimulating factor (MCSF), CSF1 (gene 1435); test: BSK_CASM3C_MCSF: BioMAP Diversity Plus: CASM3C Assay for Macrophage colony-stimulating factor (MCSF) Biomarker Activity (AID 2283044); conditions: primary human coronary artery smooth muscle cells; actives raise or lower the signal;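 also: M-CSF protein amount quantified by ELISA after 24 h exposure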
[5] = read-out: Low-density lipoprotein receptor (LDLR), LDLR (gene 3949); test: BSK_CASM3C_LDLR: BioMAP Diversity Plus: CASM3C Assay for Low-density lipoprotein receptor (LDLR) Biomarker Activity (AID 2283045); conditions: primary human coronary artery smooth muscle cells; actives raise or lower the signal;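 also: LDLR protein level on the cell surface quantified by ELISA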
[6] = read-out: Monocyte Chemoattractant Protein-1 (MCP1), CCL2 (gene 6347); test: BSK_CASM3C_MCP1: BioMAP Diversity Plus: CASM3C Assay for Monocyte Chemoattractant Protein-1 (MCP1) Biomarker Activity (AID 2283046); conditions: primary human coronary artery smooth muscle cells; actives raise or lower the signal;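 also: MCP-1 level quantified by ELISA 24 h after dosing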
[7] = BSK_CASM3C_Proliferation: Cell Proliferation Assessment in the BioMAP Diversity Plus: CASM3C Assay (AID 2283047); conditions: primary human coronary artery smooth muscle cells;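 also: sulforhodamine B total protein stain as relative cell number at 560 nm; sub-confluent cells exposed 48 h before staining; fitted both ways against DMSO so gain or loss of cell number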
[8] = read-out: Monokine induced gamma interferon (MIG), CXCL9 (gene 4283); test: BSK_CASM3C_MIG: BioMAP Diversity Plus: CASM3C Assay for Monokine induced gamma interferon (MIG) Biomarker Activity (AID 2283048); conditions: primary human coronary artery smooth muscle cells; actives raise or lower the signal;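 also: MIG protein level measured by ELISA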
[9] = read-out: serum amyloid A (SAA), SAA1 (gene 6288); test: BSK_CASM3C_SAA: BioMAP Diversity Plus: CASM3C Assay for serum amyloid A (SAA) Biomarker Activity (AID 2283049); conditions: primary human coronary artery smooth muscle cells; actives raise or lower the signal;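 also: SAA protein level quantified by ELISA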
[10] = BSK_CASM3C_SRB: Viability Assessment in the BioMAP Diversity Plus: CASM3C Assay (AID 2283050); conditions: primary human coronary artery smooth muscle cells;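 also: total protein by SRB staining as cytotoxicity measure in parallel cultures; cells exposed to compound for 24 h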

Measured: AC50

O=C(Nc1ccc2c(O)c(N=Nc3ccc(N=Nc4ccc(S(=O)(=O)O)cc4)cc3)c(S(=O)(=O)O)cc2c1)c1ccccc1
active: [1] 5.36 µM and 5.91 µM
inactive: all other assays above

CC(=O)C1(C)CC2=C(CCCC2(C)C)CC1C (stereo not drawn)
active: [1] 12.7 µM | [4] 10.3 µM | [6] 20 µM | [7] 13.2 µM | [8] 27.6 µM | [9] 11.9 µM | [10] 12.4 µM
inactive: [2] | [5]

c1ccc(Oc2ccccc2)cc1
inactive: all assays above

CCC(C)c1cc([N+](=O)[O-])cc([N+](=O)[O-])c1OC(=O)OC(C)C (stereo not drawn)
active: [1] 13.6 µM | [2] 4.74 µM | [3] 13.7 µM | [4] 32.7 µM | [5] 31.8 µM | [6] 32.3 µM | [7] 29.7 µM | [8] 30.7 µM | [9] 34.1 µM | [10] 25.8 µM

C=C(C)C(=O)OCC(CC)(COC(=O)C(=C)C)COC(=O)C(=C)C
active: [6] 4.8 µM
inactive: all other assays above

CS(=O)(=O)OCCCCOS(C)(=O)=O
inactive: all assays above

CCCCCCCCCCCCCCCC(=O)OC/C=C(C)/C=C/C=C(C)/C=C/C1=C(C)CCCC1(C)C
inactive: all assays above

O=C1OC2(c3ccccc31)c1ccc(O)c(Br)c1Oc1c2ccc(O)c1Br
active: [1] 20 µM
inactive: all other assays above

CC=Cc1ccc(OCC)c(O)c1
inactive: all assays above

CC(=O)c1c(C)c([N+](=O)[O-])c(C(C)(C)C)c([N+](=O)[O-])c1C
inactive: all assays above

C1=CC2C3C=CC(C3)C2C1 (stereo not drawn)
inactive: all assays above

CCN(CC)C(=O)N(CC)CC
inactive: all assays above

O=C1OC[C@H](Cc2cccc(O)c2)[C@H]1Cc1cccc(O)c1
inactive: all assays above

CC(=O)Nc1ccc(C(=O)CCl)cc1
inactive: [9]
active: [2] 12.6 µM | [3] 3.78 µM | [4] 8.22 µM | [5] 11.6 µM | [6] 8.38 µM | [7] 5.44 µM | [8] 8.96 µM | [10] 12.8 µM

Cc1cc(CCC(=O)OCCOCCOCCOC(=O)CCc2cc(C)c(O)c(C(C)(C)C)c2)cc(C(C)(C)C)c1O
inactive: all assays above

CSCCC=O
inactive: all assays above

CCCCCCC(CO)CCCC (stereo not drawn)
inactive: all assays above

CN(C)C(=S)SC(=S)N(C)C
active: [3] 19.9 µM | [7] 19.9 µM | [8] 19.9 µM
inactive: all other assays above

CCCCN(CCCC)C(=O)N(CCCC)CCCC
active: [1] 6.94 µM | [2] 20 µM | [3] 12.5 µM | [4] 17.4 µM | [5] 20 µM | [6] 20 µM | [7] 10.4 µM | [8] 20 µM | [9] 10.8 µM | [10] 13.9 µM

Oc1c(Cl)cc(Cl)c(Cl)c1Cc1c(O)c(Cl)cc(Cl)c1Cl
inactive: [1] | [2] | [5]
active: [3] 2.28 µM | [4] 8.79 µM | [6] 30.7 µM | [7] 5.37 µM | [8] 19.8 µM | [9] 3.97 µM | [10] 7.17 µM

COc1ccc(CCN2CCC(Nc3nc4ccccc4n3Cc3ccc(F)cc3)CC2)cc1
active: [5] 1.54 µM | [7] 8.02 µM
inactive: all other assays above

CN(C)C(=O)Nc1ccc(Oc2ccc(Cl)cc2)cc1
active: [1] 4.19 µM
inactive: all other assays above

CC(C)(C)CC(C)(C)c1ccc(OCCOCC[N+](C)(C)Cc2ccccc2)cc1
active: [2] 7.3 µM | [3] 6.1 µM | [4] 7.89 µM | [5] 8.21 µM | [6] 8.03 µM | [7] 7.66 µM | [8] 9.51 µM | [9] 5 µM | [10] 7.54 µM
inactive: [1]
